Measured values from PubChem BioAssay AID371 (SRMLSC, 2006).
In all, about 3,300 compounds went through this assay and about 280 (8.5%) were called active.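 Rule for the calls: active = mean growth inhibition over the two runs of 50% or more; inactive = mean growth inhibition under 50%.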 The sample as a whole holds a higher share of actives than the screen did.

Test: A549 NSCLC cell proliferation inhibitors – ATP luminescence, human non-small cell lung line, primary screen (AID 371);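 note: compound exposure lasted 72 h before the ATP read; 0% = untreated cell signal and 100% = no luminescence left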
Conditions: at 10 µM, hits give high values

Growth inhibition, inactive:
COc1cc(C2C(C#N)=C(N)Oc3cc(C)n(CCN4CCOCC4)c(=O)c32)cc(OC)c1OC (configuration not stated) 3.04%
CCc1cc2c(=O)c(-c3nc4ccccc4[nH]3)coc2cc1OC(=O)N1CCOCC1 -4.96%
N#Cc1nc(-c2cccs2)oc1NCc1ccccc1 37.1%
CCOC(=O)C1CCN(c2nc3ccccc3nc2C(C#N)C(=O)OCCOC)CC1 (configuration not stated) 13.4%
Cn1c(=O)c2c(nc(NCCCO)n2Cc2cccc(C(F)(F)F)c2)n(C)c1=O 29.2%
Cc1[nH]c2ccc(F)cc2c(=O)c1SC(F)(F)C(F)C(F)(F)F (configuration not stated) 35.6%
CC(=O)Oc1oc(-c2ccccc2)nc1/C=N/c1ccccn1 17.6%
CCCCSc1nnc2n(CCc3ccccc3)c(=O)c3c4c(sc3n12)COC(C)(C)C4 13.8%
Clc1ccc(COc2ccccn2)c(Cl)c1 1.66%
Cc1cccc(C)c1NC(=O)C1CCCCN1C (configuration not stated) -1.85%
C=C(C)CSC1=C(C#N)C(c2ccsc2)CC(=O)N1 (configuration not stated) 11.7%
O=C(O)CCN(CCC(=O)O)c1nnc(SCc2ccccc2)s1 -4.61%
CCCCc1nc(NCC2CCCO2)c(C#N)c2c1COC(C)(C)C2 (configuration not stated) 13.2%
CCN(CC)CCCN1C(=O)C(O)=C(C(=O)c2ccc(C)o2)C1c1ccc(C)o1 (configuration not stated) 5.46%
CCC(C(=O)Nc1ncn[nH]1)(C(F)(F)F)C(F)(F)F 2.05%
CN(C)CCCOC(=O)c1ccc(Cl)cc1Cl 5.84%
Oc1c(C=Nc2cccnc2)sc2ccccc12 9.67%
CCC(=O)c1ccc(O)cc1 4.76%
Cc1cccc(-n2ncc3c(NCCN4CCOCC4)ncnc32)c1 4.3%
CCOC(=O)C1CCN(c2nc3ccccc3nc2C(C#N)C(=O)NCCc2ccccc2)CC1 (configuration not stated) 30.8%
Cc1c(NC(=O)C(CC(=O)O)NCc2ccco2)c(=O)n(-c2ccccc2)n1C (configuration not stated) 5.55%
O=C(O)/C=C/c1ccc(O)c(O)c1 -1.3%
COC(=O)c1ccc(CSc2ncnc3c2sc2nc(N4CCOCC4)c4c(c23)CCCC4)o1 -12.8%
Cc1ccc(S(=O)(=O)N(CC(O)CN(C)C)c2ccccc2)cc1 (configuration not stated) 5.21%
CC(C)C1Cc2c(C#N)c(N)n(C)c(=S)c2CO1 (configuration not stated) 11.2%
COc1cccc(-c2nc(N3CCCCC3)c3ccccc3n2)c1O 49.3%
COc1ccc(OC)c2c(N)c(C#N)c(C(F)(F)C(F)(F)F)nc12 2.04%
COc1cc(S(=O)(=O)N2CCN(C)CC2)c(OC)cc1Br 6.26%
CCSc1nc(N)c(C#N)c(-c2ccccc2Cl)c1C#N 3.11%
Cc1ccccc1OCC(O)Cn1c(N2CCN(c3ccccc3)CC2)nc2c1c(=O)[nH]c(=O)n2C (configuration not stated) 3.03%
O=C(Cc1ccc(Cl)cc1)Nc1cccc(-c2nnc(-c3ccco3)o2)c1 20.9%
COc1ccc(CNc2oc(COc3ccccc3Cl)nc2C#N)cc1 34.1%
c1ccc2c(c1)[nH]c1c(N3CCN(C4CCCCC4)CC3)ncnc12 37.9%
CN(C)CCCN1c2ccccc2CCc2ccccc21 16.1%
N#Cc1c(-c2ccccc2Cl)cc(C2CC2)nc1N 11.8%
CN1CCN(c2nc3c(c(=O)n(C)c(=O)n3C)n2Cc2cccc3ccccc23)CC1 -7.28%
Cc1cc(C)n(CC2CC(=O)N(c3ccc(C)c(Cl)c3)C2=O)n1 (configuration not stated) 0.93%
Cc1ccc(N2C(=O)c3sc4nnc(C)c(=O)n4c3C2=O)cc1 -7.4%
C(=C\c1ccccc1)/CN1CCN(C(c2ccccc2)c2ccccc2)CC1 22.9%
COC(=O)c1[nH]c2cc(OC)ccc2c1NC(=O)CN1CCC(C(N)=O)CC1 -2.17%
COc1ccc(OC)c(C2=Nn3c(nnc3-c3ccco3)SC2)c1 23.2%
N#Cc1c(N)n(CCOC(=O)c2cccc(Br)c2)c2nc3ccccc3nc12 3.2%
COc1ccc(Nc2cc(C)nc3ccccc23)cc1 31.3%
CN(C)CCCOC(=O)C1c2ccccc2Oc2ccccc21 8.41%
CCOC(=O)N1CCN(c2ncnc3c2[nH]c2ccc(OC)cc23)CC1 28.5%
Nc1cccc(C(=O)O)c1 4.57%
Cc1ccc(-n2c(SCC(=O)NCc3ccco3)nc3nc4c(cc3c2=O)COC(C)(C)C4)cc1 7.55%
CCOC(=O)C1=C(C)N=C2SC(C)C(=O)N2C1c1cccc(F)c1 (configuration not stated) -4.33%
CN1Cc2c(N3CCOCC3)nc(SCc3ccccc3)c(C#N)c2CC1(C)C 45.5%
COc1cc(C)nc(Oc2ccc(OCCOc3ccc(C)cc3)nn2)n1 6.13%
COc1ccc(NC(=O)Nc2cccc(C(=O)N3CCOCC3)c2)cc1OC 1.01%
COc1ccc(C2=CC(c3cccc(OC)c3)n3nnnc3N2)cc1 (configuration not stated) 27.1%
CCOC(=O)C1CCCN(c2nc3ccccc3nc2C(C#N)C(=O)OC(C)COC)C1 (configuration not stated) 24.2%
CCN(CC)CCN1C(=O)C(=O)/C(=C(/O)c2ccc(OC)cc2)C1c1ccco1 (configuration not stated) 2.24%

Growth inhibition, active:
CC(=O)O[C@@]12CO[C@@H]1C[C@H](O)[C@@]1(C)C(=O)[C@H](O)C3=C(C)[C@@H](OC(=O)[C@H](O)[C@@H](NC(=O)OC(C)(C)C)c4ccccc4)C[C@](O)([C@@H](OC(=O)c4ccccc4)[C@H]21)C3(C)C 55.2%
Cn1c(=O)c2c3c(sc2n2c(SCC(N)=O)nnc12)CC(C(C)(C)C)CC3 (configuration not stated) 69.8%
COc1ccccc1-c1nnc2n1N=C(c1ccc(O)c(O)c1)CS2 74.4%
CCOP(=O)(c1ccccc1)c1nc(-c2ccccc2C)oc1N1CCCCC1 (configuration not stated) 90.3%
Cn1c(=O)c2c(nc(NCc3ccc4c(c3)OCO4)n2Cc2ccc(F)cc2)n(C)c1=O 74.4%
CCOC(=O)C1=Nc2ccccc2C1=[N+]=[N-] 61.3%
CCSc1nnc(NC(=O)C(CC)(C(F)(F)F)C(F)(F)F)s1 66%
COc1cccc(-c2nc(NCCN3CCOCC3)c3ccccc3n2)c1O 80.7%
Cc1c(CCC#N)c(N2CCN(C3CCCCC3)CC2)n2c(nc3ccccc32)c1C#N 89.1%
CC(COc1ccccc1)N(CCCl)Cc1ccccc1 (configuration not stated) 54.1%
Clc1ccc(-c2nnc3sc(Cc4cccs4)nn23)c(Cl)c1 52.8%
Clc1ccc(-n2ncc3c(NCc4ccco4)ncnc32)cc1 51.6%
O=C1c2ccccc2C(=O)C1c1ccc2ccccc2n1 74.9%
